From PMC4336329 (PLoS ONE, 2015)
Out of some 310,000 compounds screened, about 14,000 (4.5%) showed an effect of 50% or more. The effect is printed as a negative number. For the sample, strong results were picked, then their nearest neighbours and some compounds at random.

target: human ether-à-go-go-related gene (hERG) potassium channel (human, UniProt Q12809); assay: primary screen, population patch clamp on CHO cells stably expressing hERG; higher = less effect of the substance
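Note: peak tail current of the secondary pulse compared with the same well before compound.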

Chain of human ether-à-go-go-related gene (hERG) potassium channel (Q12809 whole entry, looked up): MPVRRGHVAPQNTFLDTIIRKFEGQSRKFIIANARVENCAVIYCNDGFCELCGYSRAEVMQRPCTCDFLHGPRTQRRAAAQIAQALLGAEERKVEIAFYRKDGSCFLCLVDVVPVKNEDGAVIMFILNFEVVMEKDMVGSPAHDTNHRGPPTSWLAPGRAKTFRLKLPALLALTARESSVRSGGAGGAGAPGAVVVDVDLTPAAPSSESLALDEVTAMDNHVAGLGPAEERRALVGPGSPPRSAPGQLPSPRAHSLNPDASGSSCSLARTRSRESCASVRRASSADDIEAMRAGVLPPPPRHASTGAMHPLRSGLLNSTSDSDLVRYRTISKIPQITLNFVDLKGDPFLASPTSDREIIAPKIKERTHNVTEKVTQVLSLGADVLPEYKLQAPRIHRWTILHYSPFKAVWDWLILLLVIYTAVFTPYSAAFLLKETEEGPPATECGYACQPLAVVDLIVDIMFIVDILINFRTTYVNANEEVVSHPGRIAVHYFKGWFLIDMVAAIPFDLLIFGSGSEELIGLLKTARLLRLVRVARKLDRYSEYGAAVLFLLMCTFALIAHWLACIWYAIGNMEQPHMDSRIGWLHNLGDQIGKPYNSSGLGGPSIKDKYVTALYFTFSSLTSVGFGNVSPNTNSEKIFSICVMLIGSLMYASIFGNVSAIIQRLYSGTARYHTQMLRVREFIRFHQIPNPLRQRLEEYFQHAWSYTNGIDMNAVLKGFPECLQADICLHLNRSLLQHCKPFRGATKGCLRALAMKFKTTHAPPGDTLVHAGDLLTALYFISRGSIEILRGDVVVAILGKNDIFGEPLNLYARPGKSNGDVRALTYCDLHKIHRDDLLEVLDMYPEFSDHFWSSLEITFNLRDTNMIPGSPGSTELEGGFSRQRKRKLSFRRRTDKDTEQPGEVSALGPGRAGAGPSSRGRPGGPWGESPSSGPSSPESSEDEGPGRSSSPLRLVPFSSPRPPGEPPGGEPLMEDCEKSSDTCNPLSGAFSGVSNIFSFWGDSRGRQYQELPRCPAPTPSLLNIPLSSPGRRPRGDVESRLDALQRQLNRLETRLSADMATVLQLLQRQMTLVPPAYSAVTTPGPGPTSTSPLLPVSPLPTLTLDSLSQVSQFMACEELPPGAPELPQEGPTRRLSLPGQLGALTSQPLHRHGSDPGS

| SMILES | hERG current change (%, negative = inhibition) at 10uM |
| --- | --- |
| Cc1cc2oc(=O)c(CC(=O)NCCCN(C)C)c(C)c2c2occ(C(C)(C)C)c12 | -69.1% |
| O=C(COC(=O)c1ccccc1N1C(=O)C2C3CCC(C3)C2C1=O)c1ccccc1 (stereo not drawn) | 1.28% |
| Nc1nc(CN2CCN(c3cccc(Cl)c3)CC2)nc(N2CCCc3ccccc32)n1 | -6.96% |
| O=C(NC1=NCCS1)c1cc(Cl)ccc1Cl | -24% |
| COC(=O)c1ccc(S(=O)(=O)N2CCC(c3nc4ccccc4o3)CC2)cc1 | 1.99% |
| Clc1ccc2c(c1)C(c1ccccc1Cl)=NCc1nnc(Br)n1-2.c1ccccc1 | -6.61% |
| COc1ccc(N2CCN(c3ccc(NC(=O)C4CCCCC4)cc3C#N)CC2)cc1 | 15.2% |
| CCOC(=O)/C=c1\s/c(=C(\C#N)C(=O)NC)n(-c2ccccc2)c1=O | 10.6% |
| Fc1ccc(-c2cc(C(F)(F)F)nc(N3CCCCC3)n2)cc1 | 19.5% |
| O=C(CSc1ccc([N+](=O)[O-])cn1)Nc1ccc(N2CCOCC2)c(Cl)c1 | -33.2% |
| Cc1ccc(-c2nc(N)c3c(-c4ccc(C)cc4)nn(C(C)(C)C)c3n2)cc1 | -1.71% |
| O=C(OCc1ccccc1)/C(=C/c1cccc(Br)c1)NC(=O)c1ccco1 | -52.5% |
| O=C1Cc2ccccc2Sc2ccccc21 | 1.13% |
| COCC(C)NC(=O)C(C)Oc1ccccc1 (stereo not drawn) | 12% |
| CN(CC(=O)N1CCN(c2ccccn2)CC1)S(=O)(=O)c1ccc(Cl)cc1 | -46.2% |
| Cc1ccc(NC(=O)c2cnccn2)cc1 | 15.8% |
| COc1ccc(Nc2cc(C)nc3ncnn23)cc1Cl | -39.5% |
| O=C(CCc1nnc2ccc(NCCCN3CCCC3=O)nn12)NCc1ccccc1Cl | -1.05% |
| CCN(CC)CCNC(=O)c1cc(Nc2ccc(OC)c(OC)c2)nc2ccccc12 | -23.8% |
| O=C(NCCCN1CCCC1)c1ccc(CSCc2cccc(Cl)c2)o1 | -61.8% |
| NS(=O)(=O)c1ccc(CCNC(=O)c2cc([N+](=O)[O-])ccc2N2CCOCC2)cc1 | -15.2% |
| C=CCOC(=O)C1=C[C@H](c2cn(C(C)=O)c3ccccc23)C[C@H](OCc2ccc(CO)cc2)O1 | -9.82% |
| COc1ccc(Br)cc1CN(C)C(=O)Cc1ccc(OC)c(S(=O)(=O)N2CCOCC2)c1 | -41% |
| Cc1ccc2nc3c(c(Nc4ccc5c(c4)OCCO5)c2c1)CCC3.Cl | -51.7% |

| SMILES | hERG current change (%, negative = inhibition) at 10uM |
| --- | --- |
| COCCn1c(SCC(=O)N2CC(=O)Nc3ccccc32)nc2ccccc2c1=O | -26.9% |
| O=C(Cc1ccccc1)N1CCN(S(=O)(=O)c2ccc([N+](=O)[O-])cc2)CC1 | -64% |
| CCOC(=O)N1CCN(C(=O)Cn2ncc3c2-c2ccccc2OC3)CC1 | -3.57% |
| Cc1ccc(S(=O)(=O)N2C(=O)CCC2C(=O)Nc2ccc3c(c2)OCCO3)cc1 (stereo not drawn) | 10.6% |
| Cc1cc(C)n(-c2cc(N3CCN(S(=O)(=O)c4ccc(C)c(C)c4)CC3)ccc2[N+](=O)[O-])n1 | 15% |
| COc1ccc(C(=O)Nc2ccnn2C2CCN(Cc3cn(C)nc3C)CC2)cc1 | 17.1% |
| O=C(CCCCCn1c(SCc2ccncc2)nc2ccccc2c1=O)NCc1ccco1 | -86% |
| CC(C)N(C(=O)Nc1ccc2nsnc2c1)C(C)C | 0.592% |
| Cc1cc(OCC(=O)Nc2ccc(CN3CCCCC3)cc2)ccc1Cl | -73.9% |
| Cc1cc(C)nc(SCC(=O)Nc2ncc3c(n2)CC(C)(C)CC3=O)n1 | -13.1% |
| O=[N+]([O-])c1cc(S(=O)(=O)/N=C(/c2ccccc2)N2CCOCC2)ccc1Cl | -23.9% |
| c1ccc(-n2cnc3cc(NCc4ccco4)ccc32)cc1 | -49.8% |
| CCC(C)NCCOCCSc1ccc(Cl)cc1.O=C(O)C(=O)O (stereo not drawn) | -46.9% |
| O=c1[nH]c(CN2CCCC2)nc2sc3c(c12)CCC3 | 20.5% |
| O=C(NCCC(=O)N1CCN(c2ccccc2O)CC1)c1ccc(Br)cc1 | -13.3% |
| O=C(NNC(=S)Nc1ccc(Cl)cc1Cl)c1cccnc1 | 8.1% |
| COc1cccc2sc(N(CCN(C)C)C(=O)c3ccc(S(=O)(=O)N4CCCC4)cc3)nc12.Cl | -31.2% |
| CCOc1cc(NC(=O)c2ccccc2C)c(OCC)cc1NC(=O)C1=Cc2ccccc2OC1 | 9.99% |
| CCCCN(CCCC)c1cc(C)nc(-c2ccccc2O)n1 | 16.8% |
| CCCCNS(=O)(=O)c1ccc2nc(-c3cccnc3)cc(C(=O)NC(C)C)c2c1 | 16.7% |
| COC(=O)c1cccc(NC(=O)CCNC(=O)c2ccc([N+](=O)[O-])cc2)c1 | -48% |
| Cc1ccc2nc(-c3ccncc3)cc(C(=O)Nc3ccc4c(c3)OCCO4)c2c1 | 3.46% |
| CCCCN(C)CCn1c(=S)[nH]c2cc(OCC)c(OCC)cc2c1=O | -55.8% |
| Cc1cccc(NC(=O)c2sc3ncn(CC(=O)N4CCN(c5ccccn5)CC4)c(=O)c3c2C)c1 | -61.4% |

| SMILES | hERG current change (%, negative = inhibition) at 10uM |
| --- | --- |
| CNC(=O)c1c(NC(NC(=O)c2ccco2)C(=O)c2ccc(Cl)cc2)sc2c1CCCC2 (stereo not drawn) | -20.3% |
| O=C1CN(C(=O)CSc2nc3ccccc3c(=O)n2CCCN2CCOCC2)c2ccccc2N1 | -19.7% |
| Cc1cc(Cl)ccc1C(=O)C1CCCN(C2CCSCC2)C1 (stereo not drawn) | -74.3% |
| CCN1CCN(S(=O)(=O)c2ccc(Cl)c(C(=O)N(C)Cc3ccccc3)c2)CC1 | -28.8% |
| CCC1(C)Cc2ccccc2-c2nc(NCCCO)n(-c3ccccc3)c(=O)c21 (stereo not drawn) | -48.6% |
| O=C(NC(NC1CCS(=O)(=O)C1)C(=O)c1cccs1)c1ccccc1 (stereo not drawn) | -1.01% |
| COc1cc(NC(=O)COC(=O)Cn2cnc3c2c(=O)n(C)c(=O)n3C)cc(OC)c1 | 1.05% |
| CC(=O)N1CCN(S(=O)(=O)c2cccc(C(=O)Nc3nccs3)c2)CC1 | 3.42% |
| COC(=O)C1CCN(C(=O)/C=C/c2ccccc2)CC1 | 4.21% |
| N#CC1=C(N)NC(SCC(=O)Nc2ccc(Br)cc2)=C(C#N)C12CCCCC2 | 13.4% |
| COc1ccc(OC(C)C(=O)Nc2cccc([N+](=O)[O-])c2)cc1 (stereo not drawn) | -58.8% |
| CCOC(=O)C(=CNc1cc(C)ccc1-n1cccc1)C(=O)OCC | 2.05% |
| COC(=O)c1cc(CSC(=N)N)ccc1OCCC(C)C.Cl | -3.46% |
| C/C=C/c1ccc(OCCCCN2CCC(C)CC2)c(OC)c1 | -68.1% |
| Cn1c(C(O)c2ccc3c(c2)OCO3)nc2ccccc21 (stereo not drawn) | 5.63% |
| C=CCOC(=O)C1=C[C@@H](c2ccc(Br)cc2)C[C@@H](OCc2ccc(CO)cc2)O1 | -14.7% |
| C=CCn1c(SCC(=O)Nc2ccccc2)nc2scc(-c3cccs3)c2c1=O | 8.69% |
| CCc1cccc(NC(=O)C2CCN(S(=O)(=O)c3ccc4c(c3)CC(C)N4C(C)=O)CC2)c1 (stereo not drawn) | 2.05% |
| Cc1ccc(C(=O)N/C(=C\c2ccc(-c3ccc([N+](=O)[O-])cc3)o2)C(=O)NC2CCS(=O)(=O)C2)cc1 (stereo not drawn) | -28.2% |
| CC(=O)c1cccc(Nc2c3c(nc4ccccc24)CCC3)c1.Cl | -68.8% |
| COc1cc(CNC2CCCc3ccccc32)cc(OC)c1OC.O=C(O)C(=O)O (stereo not drawn) | -13.9% |
| CCn1cc(C(=O)NCc2ccco2)c(=O)c2cc(S(=O)(=O)N3CCC(C)CC3)ccc21 | -36.5% |
| Cc1ccc(C)c2c1N(Cc1ccccc1)C(=O)C21OCCO1 | -21.8% |
| CCOC(=O)C1(P(=O)(c2ccc(Cl)cc2)c2ccc(Cl)cc2)CCC1 | -25.2% |

| SMILES | hERG current change (%, negative = inhibition) at 10uM |
| --- | --- |
| O=C(Nc1c(F)cccc1F)c1cnc(N2CCN(c3ccccn3)CC2)c2ccccc12 | -4.56% |
| O=C(NCCc1ccccc1)/C(=C\c1cccc([N+](=O)[O-])c1)NC(=O)c1ccco1 | -78.6% |
| O=C(NCC(=O)N1CCN(c2ccc(C(F)(F)F)cn2)CC1)c1ccc(Br)o1 | -71.8% |
| Cc1c(NC(=O)c2cc(-c3ccc(Cl)cc3)on2)c(=O)n(-c2ccccc2)n1C | -55.1% |
| Cc1ccc(S(=O)(=O)Cc2cc(F)c([N+](=O)[O-])cc2[N+](=O)[O-])cc1 | -14.3% |
| O=C(OCC(=O)c1ccc([N+](=O)[O-])cc1)/C(=C/c1ccc(Cl)cc1)NC(=O)c1ccccc1 | -63.3% |
| O=C(NC1CCCCC1)C1CCCN(S(=O)(=O)c2cccs2)C1 (stereo not drawn) | 11.3% |
| Cc1ccc(N2CCN(c3ccc(C)cc3)C2c2cccnc2)cc1 | 17.6% |
| CCCC(=O)Nc1ccccc1N1CCN(C(=O)C(C)C)CC1 | 11.4% |
| CCN(CC)C(=O)CC(c1ccc2c(c1)OCO2)c1c(OC)cc(OC)c2c(-c3ccccc3)cc(=O)oc12 (stereo not drawn) | 5.08% |
| CCc1cccc(NC(=O)C2CCCN(c3ncnc4c3nc3n4CCCCC3)C2)c1 (stereo not drawn) | -46.4% |
| CCOC(=O)c1cnc2c(ccc3ccccc32)c1NCCN(C)C | -7.47% |
| Cc1nn(-c2ccccc2)c(C)c1/C=N/NC(=O)CSc1nnc(-c2ccccc2)n1-c1ccc(Cl)cc1 | 5.46% |
| CCCc1cc(N2CCCC(C(=O)NCC)C2)n2ncnc2n1 (stereo not drawn) | -27.3% |
| CC(NCc1cc(Br)ccc1OCC(=O)NCc1ccccc1)c1ccccc1.Cl (stereo not drawn) | -59.6% |
| CN1/C(=C\C=O)C(C)(C)c2ccccc21 | 12.9% |
| COc1cccc(-c2ccc(NC(=O)C3CCCN(Cc4cnc(C)n4C)C3)cc2)c1 (stereo not drawn) | -74.3% |
| C[C@H](NC(=O)N1CCn2c1nc1ccccc12)C(=O)NCc1ccccc1 | -13.6% |
| O=C(O)C(Cc1ccccc1)n1cnnn1 (stereo not drawn) | 7.85% |
| COc1ccccc1N1CCN(CCCCOc2cccc3ccccc23)CC1.Cl | -32.8% |
| CCN(CC)CCNC(=O)c1ccc(NC(=O)Cc2ccsc2)cc1 | 15.6% |
